OTUD3 block: inhibitors of human OTUD3 deubiquitinase | inhibition, % at 25 µM | purified OTUD3, Ub-rhodamine fluorescence, 2 h | 47,000 compounds, 0.7% hits | OTU domain-containing protein 3 (Homo sapiens), Q5T2D3
USP30 block: inhibitors of human USP30 deubiquitinase. purified USP30, Ub-rhodamine cleavage fluorescence. inhibition, % at 25 µM. 47,000 compounds, 5.3% hits. AID 1645860, 2021
USP17 block: inhibitors of human USP17 deubiquitinase; Ubiquitin carboxyl-terminal hydrolase 17-like protein 5 (Homo sapiens), A8MUK1; AID 1645855, 2021; purified USP17, Ub-rhodamine cleavage fluorescence, 3 h; 47,000 compounds, 6.5% hits; inhibition, % at 50 µM
Target sequence (A8MUK1 whole entry, looked up): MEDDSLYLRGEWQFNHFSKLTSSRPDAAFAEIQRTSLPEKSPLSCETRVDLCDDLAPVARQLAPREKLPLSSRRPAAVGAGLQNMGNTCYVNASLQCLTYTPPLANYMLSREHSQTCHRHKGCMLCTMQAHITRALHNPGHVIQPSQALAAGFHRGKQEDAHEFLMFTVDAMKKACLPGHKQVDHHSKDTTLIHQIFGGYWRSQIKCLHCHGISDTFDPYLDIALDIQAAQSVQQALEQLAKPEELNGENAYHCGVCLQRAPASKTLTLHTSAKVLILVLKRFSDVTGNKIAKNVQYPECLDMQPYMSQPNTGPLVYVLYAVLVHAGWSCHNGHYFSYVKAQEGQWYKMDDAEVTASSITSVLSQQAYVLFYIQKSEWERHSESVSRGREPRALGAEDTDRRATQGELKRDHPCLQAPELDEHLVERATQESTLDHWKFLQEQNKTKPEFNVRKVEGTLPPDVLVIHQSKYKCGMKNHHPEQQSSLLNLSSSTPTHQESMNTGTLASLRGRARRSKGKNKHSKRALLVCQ
USP28 inh: inhibitors of human USP28 deubiquitinase; Ubiquitin carboxyl-terminal hydrolase 28 (Homo sapiens), Q96RU2; purified USP28, Ub-rhodamine cleavage fluorescence, 30 min; inhibition, % at 25 µM; 47,000 compounds, 3% hits; AID 1645857, 2021
* marks the source's active call; other numbers are inactive results; i = inactive; nt = not tested or not shown. In the library only some 12% were active in any assay of this set; here they are far more common. No stated cut-off is given here; in the data, active means inhibition above about 30%; inactive means the rest.

SMILES | OTUD3 block | USP30 block | USP17 block | USP28 inh
COc1cccc(C(=O)NCCSc2ccc(Cl)cc2)c1 | 20 | 24 | 35* | 44*
COc1ccccc1C(C(=O)NC1CCCC1)N(C(=O)c1cnccn1)c1cccs1 (centres undefined) | -1 | 0 | 0 | -3
COc1ccc(C)cc1NC(=O)CN1CCC(Cc2ccccc2)CC1 | 16 | 18 | 21 | 2
Cn1c2ccccc2c(=O)c2c(=O)n(C3CCCCC3)c(-c3ccc(Cl)cc3)nc21 | 10 | 16 | 10 | 1
COCCNC(=O)C1c2ccccc2C(=O)N(Cc2ccccc2)C12CCCC2 (centres undefined) | 8 | 32* | -1 | 12
COc1ccc(Cn2cnc3c([nH]c4ccc(Br)cc43)c2=O)cc1 | -20 | -13 | 61* | -24
Cc1ccc2c(c1C)NC(=O)[C@]21N2CCC[C@H]2[C@@H](C(=O)c2cc3ccccc3o2)[C@]12C(=O)Nc1ccccc12 | -14 | -18 | 44* | -11
O=C(Nc1nnc(-c2ccccc2)o1)C1CCN(C(=O)c2ccc(F)cc2)CC1 | -5 | 2 | -2 | 8
Cc1nn(CC(=O)Nc2cccc(C#N)c2)c(C)c1S(=O)(=O)NC(C)(C)C | 6 | 13 | 6 | 1
CN(C)c1cccc(C(=O)Nc2cc(-c3cccnc3)no2)c1 | 7 | 16 | 51* | 23
O=C(c1ccc(F)cc1)N1CCN(C2CCN(Cc3cc4ccccc4o3)CC2)C(=O)C1 | -19 | -48 | -15 | -22
Cc1c(OCc2ccccc2)noc1C1CCN(C(=O)NC2CCOCC2)CC1 | 2 | -18 | 0 | 36*
NS(=O)(=O)c1ccc(CCNC(=O)COC(=O)c2cc(-c3ccc(Cl)cc3)nc3ccccc23)cc1 | 9 | 39* | 30* | 37*
O=C1CC2(C(=O)N(Cc3ccccc3Cl)c3ccccc32)c2cn[nH]c2N1 (centres undefined) | 3 | 7 | 2 | 8
COc1ccc(OC)c(NC(=O)CNC(c2ccccc2)c2ccccc2)c1 | 23 | 33* | 12 | 17
O=C(CCCCn1c(=O)c2ccccc2n(CC(=O)Nc2ccc(Br)cc2F)c1=O)NCc1ccco1 | -172 | i | -134 | -250
CCc1ccc(C2CN3C(=O)CN(C4CCCC4)C(=O)[C@]3(C)c3[nH]c4ccccc4c32)cc1 (some centres undefined) | -5 | -1 | -23 | 3
O=S(=O)(c1cccc(Cl)c1F)N1CCC2(CC1)CC2c1nc(-c2cccnc2)no1 (centres undefined) | 1 | 17 | -23 | 1
COCCn1cnc2c1c(=O)n(CC(=O)NCc1ccccc1OC)c(=O)n2Cc1ccccc1 | 17 | 45* | 31* | 10
Cc1nn(-c2ccccc2)c(C)c1C(=O)OCC(=O)Nc1cccc(C#N)c1 | 8 | 5 | 8 | 66*
O=C(CSc1nnc(Cc2ccccc2)n1C1CCCCC1)Nc1ccccc1Cl | 6 | 20 | 4 | 14
CC(=O)c1cccc(NC(=O)c2cc3cccnc3n(C)c2=O)c1 | -12 | -53 | 6 | -11
CC(=O)NCc1nc(-c2cccc(-c3csc(C)n3)c2)no1 | 7 | 7 | 1 | 8
COc1ccc(C(=O)Nc2ccc3c(c2)CN(C(=O)c2ccco2)CC3)c(OC)c1OC | -13 | -14 | -3 | 14
COc1ccc(N(CC(=O)Nc2cc(Cl)ccc2OC)S(=O)(=O)c2c(C)nn(C)c2C)cc1 | 0 | -11 | -5 | -6
SMILES | OTUD3 block | USP30 block | USP17 block | USP28 inh
Cc1cc(C)nc(NC(=O)c2c(C)nc3sccn23)c1 | 5 | nt | 31* | nt
CCc1ccc(C(CC(=O)Nc2ccc3c(c2)OCO3)NC(=O)C(F)(F)F)cc1 (centres undefined) | 18 | 16 | 19 | 11
Cc1ccc(-c2cc(C#N)c(=O)n(Cc3ccc(F)cc3)c2)cc1 | -1 | 0 | 41* | -8
O=C(Cn1cnc2c(nnn2-c2ccc(Cl)cc2)c1=O)N1CCCC1 | -1 | 3 | 22 | 5
Cc1ccccc1CCNC(=O)c1cccn(CC(=O)N(C)C2CCCCC2)c1=O | 9 | 2 | 0 | 11
Cc1nc2ncccc2c(=O)n1-c1ccc(NC(=O)c2ccc(F)cc2F)cc1 | 21 | 34* | 16 | 16
CS(=O)(=O)c1cccc(-c2nnc(NC(=O)c3ccc(Cc4ccccc4)cc3)o2)c1 | 13 | 35* | 5 | 19
CN(C)Cc1ccc(C(=O)Nc2ccc(-c3nccs3)cc2)cc1 | -7 | 0 | -22 | 88*
COc1cccc(Cc2nc(-c3cn(-c4cccc(F)c4)nn3)no2)c1 | 23 | 36* | 17 | 32*

High-throughput results (PubChem)
